PubChem BioAssay AID1347426 (Functional Genomics Laboratory (NCATS/FGL), 2020)
Out of some 31,000 sequences screened, about 1,400 (4.5%) were called active. Many of the other results were omitted from the sample, so actives are more common in it than they were. Unmarked numbers belong to inactive results.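 The calls were made as follows: active = median seed-adjusted z-score above 1 or below -1; inactive = the rest.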

Test: Novel Modifiers of Survival Motor Neuron (SMN) Protein: Gene Identification via Genome-wide siRNA Screen;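 also: luminescence tracks full-length SMN protein made from the SMN2 reporter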
Settings: HEK293T SMN2-luciferase reporter, siRNA knockdown, 72 h; actives lie on both sides
Summary of the method: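 Each of three siRNAs per gene is reverse-transfected (1 pmol) into reporter HEK293T cells whose luciferase output tracks SMN protein level. After 72 h culture, ONE-Glo luminescence is control-normalized, log10-transformed and MAD-standardized; Common Seed Analysis deprioritizes seed-driven hits.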

Sequence | median seed-adjusted z-score
GCAGGAUUGUGAUCCACCATT against PCGF3 | 0.876
AGAGGUCCUUCAAAACAGATT against ENTPD6 | 0.438
CAAGGAGCAGGGAUAUGAATT against ADAP2 | -1.1 (active)
CAAAUUUCCUGUUAAUCGATT against APPL1 | 0
GGACUAAAACUUUAAACUATT against POU4F2 | 1.46 (active)
GGACAUUGAUUAUAUUGGATT against GALC | 0
GCAUCGGCAUUGAAGGCUUTT against ALOX15B | 0.156
CAUACUCAUUCUUGCAAUATT against PHOSPHO2 | -0.247
CGGUAUUAUUGUCAUUGCATT against UBE2K | 0.497
CUCCCUCACCAAAACAAAATT against DUSP26 | 0.204
GCAUAACUUGAAUAGUACATT against AKAP11 | -0.0405
CUGAUGAUCUACUCAUAUATT against TEKT1 | 0.222
CGUUUCAGUCGUUUCAAAATT against POLR2D | -3.79 (active)
GGAGUGCAAAAGGAACGAATT against APIP | -0.0945
CCGAUUCGGUCACCAAGUATT against MYO1F | 0.103
CUUGUGUUCUGAGAAUACATT against KRT83 | 1.15 (active)
GAAUGGUCGUGGAUUCACATT against MAPKAPK5 | 0.489
GGAGUUCCAAUGGAAGUUATT against PSMD14 | 0.375
AGAGCAAGCGGAAAAGGGATT against HAND1 | 0.161
GAACUUGUCUUGCGCAAAATT against ZEB1 | -0.163
CCACUGAAUAUGUGCAGAATT against FBP2 | 0
GCAUUUGCAAUGAAGGCUATT against DNER | -0.316
UUUUGUUCAUAUAACGUCATT against IFNA1 | -0.625
GGCAAGUGCUUCACUCAAATT against ZNF665 | 1.13 (active)
GUGUCUCCAUAGUACGAGATT against ELP3 | 0.321
GCAUCAGGGUCAUGGUUCATT against SCNN1D | -1.8 (active)
CCCAGUUUCUAGUCUGCUATT against SHKBP1 | 0.345
CGCCGACUCUAUUCAUGCATT against RAB22A | 0.321
GAUCUCAAAUCAGAGUUAATT against ANXA7 | 0.671
GCCUUGCGCUAAAUCUCGATT against NSD1 | -0.372
